CYP2C19 inhib – inhibitors of human CYP2C19; P33261; CYP2C19 Supersomes, luciferin-H EGE luminescence, 30 min; inhibition, % at 5 µM; actives 21% (n = 96,000); AID 778;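 active means CYP2C19 inhibition above a set limit at 5 µM in the primary screen, cut at about 50% in these data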;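 further: plate controls were negative control wells for no effect and 2.5 mM tranylcypromine positive control for full effect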
Target sequence (P33261 whole entry, looked up): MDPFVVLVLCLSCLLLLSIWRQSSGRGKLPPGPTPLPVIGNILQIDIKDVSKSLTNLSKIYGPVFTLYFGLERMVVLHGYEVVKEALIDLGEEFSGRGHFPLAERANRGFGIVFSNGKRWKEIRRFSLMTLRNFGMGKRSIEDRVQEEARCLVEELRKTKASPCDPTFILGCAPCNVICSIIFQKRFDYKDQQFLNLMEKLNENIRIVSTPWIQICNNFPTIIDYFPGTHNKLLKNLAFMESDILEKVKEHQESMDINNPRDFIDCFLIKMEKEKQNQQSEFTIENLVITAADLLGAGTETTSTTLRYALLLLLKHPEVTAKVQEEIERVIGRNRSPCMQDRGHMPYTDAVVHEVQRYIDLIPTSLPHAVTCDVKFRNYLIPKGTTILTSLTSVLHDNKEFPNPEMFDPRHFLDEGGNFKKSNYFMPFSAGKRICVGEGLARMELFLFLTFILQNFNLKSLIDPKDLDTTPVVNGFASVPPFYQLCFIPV
CYP2C9 activ – CYP2C9 (human) activation | recombinant CYP2C9, luciferin-H conversion, luminescence; stronger effect = higher value; factor 1 = untreated enzyme, 0 = blocked | activation factor at 5 µM | actives 1.4% (n = 96,000) | AID 1024;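 active means activation factor of 2 or more for CYP2C9 at a 5 µM dose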;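 further: 0 = sulfaphenazole-blocked wells and 1 = vehicle-only wells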
CYP2C19 act – increases human CYP2C19 enzyme activity; activation factor at 5 µM; P33261; 96,000 tested, under 10 active; recombinant CYP2C19, luciferin-H EGE luminescence; stronger effect = higher value; 0 = fully inhibited enzyme, 1 = untreated enzyme;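 active means activation factor of at least 2 at 5 µM in the primary screen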;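 further: 0 = wells with 2.5 mM tranylcypromine and 1 = vehicle-only wells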
PTK2B oligo ant – antagonists of human Pyk2 oligomerization; Q14289; Q293 cells, Pyk2 FERM NanoBiT luminescence; stronger effect = lower value; z-score (the deposit names both 25 µM and 10 µM); actives 0.83% (n = 99,000); AID 1347419;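 active means Z-score of -3 or lower, scaled per plate to the spread of control and sample wells; inactive means z-score above -3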;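 further: negative z-score means lost luminescence so less FERM oligomerization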
CYP2C9 inh – inhibitors of human CYP2C9; P11712; CYP2C9 Supersomes, luciferin-H conversion, luminescence; inhibition, % at 5 µM; actives 20% (n = 96,000);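 active means blocking of liver enzyme CYP2C9 beyond about 50% at 5 µM, limit read from the data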
* = called active by the depositor; · = no result shown. Sampled rows, rich in hits. Any-hit rate of the full collection: about 28%.

SMILES | CYP2C19 inhib | CYP2C9 activ | CYP2C19 act | PTK2B oligo ant | CYP2C9 inh
CCN(CC)Cc1cc(CC(C(N)=O)C(N)=O)ccc1OC | 3 | 1 | 1 | -0.31 | -1
CC(=O)NC1C(=O)N(CCc2ccccc2)c2ccc(Br)cc21 (stereo not drawn) | 80* | 0.8 | 0.2 | -0.77 | 15
Cc1ccc(NC(=O)Cn2cc3c(n2)CCC(C)C3)cc1 (stereo not drawn) | 16 | 0.8 | 0.8 | · | 20
COc1ccccc1NC(=S)NC(=O)CC(C)C | 24 | 0.7 | 0.8 | -0.36 | 35
O=C(NCc1ccncc1)c1ccc(Br)cc1 | 51* | 0.7 | 0.5 | -0.4 | 28
Cc1ccc(NCCNc2ccc(C)cc2)cc1 | 100* | 0.9 | 0 | 0.99 | 12
CN(c1ccccc1)S(=O)(=O)c1ccc(NC(=S)NC(=O)c2ccccc2)cc1 | 29 | 0.3 | 0.7 | 0.57 | 70*
Cc1nn(C(CC(=O)O)C(=O)O)c(C)c1Br (stereo not drawn) | · | · | · | -0.21 | ·
CCn1ncc(Br)c1C(=O)Nc1nccs1 | 28 | 0.7 | 0.7 | -0.28 | 33
Cc1cc([N+](=O)[O-])nn1CCCC(=O)NC(C)c1ccccc1 (stereo not drawn) | · | · | · | 1.4 | ·
CCOC(=O)c1nnn(-c2nonc2N)c1COc1ccccc1 | 48 | 0.1 | 0.5 | 2.4 | 88*
Cc1c(Cl)cccc1Nc1nc(N)nc(CN2CCc3ccccc3C2)n1 | 33 | 0.5 | 0.7 | -0.34 | 46
CC(C)(C)n1nnnc1C(c1ccncc1)N1CCCCCC1 (stereo not drawn) | 83* | 0.3 | 0.2 | 0.25 | 73*
COC(=O)C1C(=O)C2=C(CC1C)NC(C)=C(C(=O)OCCOc1ccccc1)C2c1ccc(C)o1 (stereo not drawn) | · | · | · | -3.9* | ·
CN(Cc1nc(-c2ccccn2)no1)S(=O)(=O)c1ccc(Br)cc1 | 61* | 0.4 | 0.4 | 8.8 | 61*
COC(=O)C1=C(N)Oc2cc(C)n(CCCn3ccnc3)c(=O)c2C1c1ccc(Cl)cc1 (stereo not drawn) | 99* | 0 | 0 | -2.2 | 97*
NC(Cc1ccc2nonc2c1)C(=O)O (stereo not drawn) | 6 | 1 | 0.9 | 0.03 | 1
O=C(NCc1ccc2c(c1)OCO2)c1ccc2snnc2c1 | 66* | 0.4 | 0.3 | 2 | 65*
CCOc1ccc2[nH]c(=O)c(CN(Cc3cccs3)C(CC)c3nnnn3C(C)(C)CC)cc2c1 (stereo not drawn) | 63* | 0.1 | 0.4 | 0.58 | 87*
CN(CC(=O)NCc1ccncc1)S(=O)(=O)c1ccccc1 | 94* | 0.2 | 0.1 | 0.44 | 83*
CCOC(=O)c1c(C(F)(F)F)nc2ncccn12 | 0 | 1.1 | 1 | -0.42 | -8
CC1CN(c2nc3c(c(=O)n(C)c(=O)n3C)n2Cc2c(F)cccc2Cl)CC(C)O1 (stereo not drawn) | 14 | 0.4 | 0.9 | -0.27 | 59*
O=C(OCC1OC(n2cnc3c(N(C(=O)c4ccccc4)C(=O)c4ccccc4)ncnc32)C(O)C1F)c1ccccc1 (stereo not drawn) | 80* | 0.1 | 0.2 | -0.3 | 94*
CN(C)c1ccc(P(=O)(OCc2ccccc2)C(O)c2cccnc2)cc1 (stereo not drawn) | 48 | 0.4 | 0.5 | 0.25 | 58*
O=C(Nc1cc(C(F)(F)F)ccc1N1CCOCC1)c1cccc(F)c1 | 83* | 1 | 0.2 | 0.97 | 4
SMILES | CYP2C19 inhib | CYP2C9 activ | CYP2C19 act | PTK2B oligo ant | CYP2C9 inh
COc1ccc(CCN2C(=O)CC(N3CCN(S(=O)(=O)c4ccccc4)CC3)C2=O)cc1 (stereo not drawn) | 44 | 0.5 | 0.6 | -0.37 | 47
NC(=O)C1CCN(Cc2nc(-c3ccccc3)no2)CC1 | 5 | 0.9 | 1 | 1 | 7
C=CCOC(=O)C1=C(C)OC(N)=C(C#N)C1c1c(C)nn(-c2ccccc2)c1Cl (stereo not drawn) | 89* | 0.2 | 0.1 | -1.9 | 82*
CCC(C(=O)N1CCN(c2ccccn2)CC1)n1nc(C)n2c(cc3occc32)c1=O (stereo not drawn) | 46 | 0.1 | 0.5 | 0.25 | 91*
O=C(CSc1nnnn1-c1ccccc1)Nc1nc(-c2ccccc2)ns1 | 9 | 0.7 | 0.9 | 1.3 | 31
N#C/C(=C(/O)COC(=O)CCc1ccc(S(=O)(=O)N2CCOCC2)cc1)c1nc2ccccc2[nH]1 | 9 | 0.8 | 0.9 | -0.34 | 19
Cc1cccc(C)c1NC(=O)CSCC(=O)c1ccc(O)c(O)c1 | -4 | 1.2 | 1 | -0.25 | -23
COc1ccc(NC(=O)Cc2nc3ccccc3[nH]2)cc1 | 67* | 0.7 | 0.3 | -0.15 | 26
Nc1nc(SCC(=O)Nc2ccccc2-c2ccccc2)n[nH]1 | 42 | 0.7 | 0.6 | -0.64 | 25
CCc1ccc(Nc2nc(N)nc(CSc3nnnn3-c3ccccc3)n2)cc1 | 10 | 0.9 | 0.9 | -1.3 | 12
O=C(CN1CCN(c2ncccn2)CC1)NCc1ccccc1 | 61* | 0.1 | 0.4 | -0.07 | 92*
COc1ccc(/C=N/c2oc(-c3ccccc3)cc2C#N)cc1 | 12 | 0.8 | 0.9 | 0.24 | 24
CCCCN(CC)C(=O)Cc1cn(C)c2ccccc12 | 95* | 3.4* | 0 | -0.88 | -238
COc1c2ccc(C(=O)NCc3cc(C(F)(F)F)cc(C(F)(F)F)c3)cc2nn1C | 7 | 1 | 0.9 | · | 3
O=[N+]([O-])c1ccc(N/N=C/c2c[nH]c3ccccc23)cc1 | 14 | 0.4 | 0.9 | -0.91 | 58*
CCOC(=O)c1cnc2c(C)cccc2c1NCCc1ccc(OC)c(OC)c1 | 97* | 0.1 | 0 | -0.4 | 90*
Cc1ccc(O)c(-c2cc(C(F)(F)F)[nH]n2)c1 | 21 | 0.8 | 0.8 | -2.3 | 25
COC(=O)c1ccc2c(=O)n(Cc3ccco3)c(SCC(=O)Nc3ccc(C)c(Cl)c3)nc2c1 | 12 | 0.2 | 0.9 | 0.57 | 77*
CC(=O)Cc1nsc(Nc2ccccc2)n1 | 77* | 0.8 | 0.2 | 0.14 | 18
Cc1ccc(C(=O)N(Cc2nc(-c3ccc(C)cc3)no2)C(C)C)cc1 | 12 | 0.9 | 0.9 | · | 6
O=[N+]([O-])c1ccc(Cl)c(/C=N/N2CCN(Cc3ccccc3Cl)CC2)c1 | 19 | 2.1* | 0.8 | 1.1 | -108
Cc1ccc(S(=O)(=O)N2CCN(C(=O)N(c3ccccc3)c3ccccc3)CC2)cc1 | 51* | 0.5 | 0.5 | -0.95 | 52*
CN1CCN(C(=O)CCC(=O)c2ccc(F)cc2)CC1 | 2 | 1.1 | 1 | 0.18 | -12
O=C(NCc1ccccc1)c1ccc(CS(=O)(=O)c2ccccc2)o1 | 30 | 0.6 | 0.7 | 0.21 | 42
CCN1C(=O)NC(c2cccnc2)C(C(=O)OC)=C1C (stereo not drawn) | 0 | 1 | 1 | 0.8 | 1
CCOC(=O)c1ccccc1NC(=O)c1cc2sccc2n1C | 79* | 0.4 | 0.2 | 1 | 62*
COCCn1c(COc2cccc(OC)c2)nnc1SCC(=O)N1CCOCC1 | -2 | 1 | 1 | 0.23 | 3
COCCNS(=O)(=O)c1ccc(-c2ccc(S(=O)(=O)NCCOC)cc2)cc1 | · | · | · | 0.16 | ·
Cc1c(NC(=O)NCCN2C(=O)C3C4C=CC(C4)C3C2=O)c(=O)n(-c2ccccc2)n1C (stereo not drawn) | -10 | 1 | 1.1 | · | -1
Cc1cc2c(c(=O)o1)C(C13C=CC(CC1)C3)C(C#N)=C(N)O2 (stereo not drawn) | 72* | 0.2 | 0.3 | 0.61 | 75*

Bioassay records deposited in PubChem BioAssay by Sanford-Burnham Center for Chemical Genomics.
